In PubChem BioAssay:
Calls of active or inactive are those of the source. Unless noted, the rule behind the calls is not given here.

Assays:
[1] = system: Wnt5a (protein binding on small-molecule microarray); assay: Wnt5a binders on small-molecule microarray, primary screen, biophysical, 635/667 nm fluorescence (AID 1142); settings: 635 nm fluorescence, higher = more signal;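 note: fluorescence read at 667 nm with signal to noise per printed feature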
[2] = cell viability in Huh7 cells, primary screen, cytotoxicity control for HCV replication inhibitor project, CellTiter-Glo luminescence, basal, 48 h (AID 1143); settings: Huh7 HCV replicon, higher = more signal, called active from +8 up or from −8 down;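 note: Huh7 hepatoma cells carrying a hepatitis C replication reporter with no stimulus; test concentration not given here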
[3] = P. aeruginosa biofilm formation inhibitors, primary screen, PAO1 strain, BacTiter-Glo luminescence, LB-PBS (AID 1144); settings: 12 h, higher = more signal
[4] = CREB reporter modulators without forskolin, primary screen, cell-based, PC12, CRE-LacZ reporter, unstimulated (AID 1145); settings: no forskolin, luminescence, 4.5 h, higher = more signal, called active from +8 up or from −8 down
[5] = CREB reporter modulators under forskolin, primary screen, cell-based, PC12, CRE-LacZ reporter, forskolin-stimulated (AID 1146); settings: luminescence, 4.5 h, higher = more signal, called active from +8 up or from −8 down;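 note: PC12 cells with 6xCRE LacZ reporter stimulated by forskolin 10 µM; beta-galactosidase reporter signal reflecting CREB driven transcription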
[6] = molecular target: Streptavidin (Streptomyces avidinii) (UniProt P22629); assay: streptavidin binders on small-molecule microarray, primary screen, artefact control for SMM compound annotation, biophysical, 635/667 nm fluorescence (AID 1147); settings: streptavidin binding, higher = more signal;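 note: signal reflects streptavidin binding to arrayed compounds as a control protein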
Chain of Streptavidin (Streptomyces avidinii) (P22629 whole entry, looked up): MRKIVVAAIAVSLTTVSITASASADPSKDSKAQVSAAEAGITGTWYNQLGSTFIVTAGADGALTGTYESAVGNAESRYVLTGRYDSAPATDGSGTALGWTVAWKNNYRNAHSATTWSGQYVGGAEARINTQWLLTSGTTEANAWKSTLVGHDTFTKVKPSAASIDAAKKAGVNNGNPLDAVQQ

[7] = small-molecule binders of probe aInhba, primary screen, biochemical, small-molecule microarray, 635/667 nm fluorescence (AID 1148); settings: higher = more signal;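 note: score merges 667nm spot fluorescence with signal-to-noise for antibody binding to printed compounds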
Torsin-1A (Homo sapiens) [8] = molecular target: Torsin-1A (Homo sapiens) (UniProt O14656); assay: torsin A binders from cell lysate, primary screen, small-molecule microarray, wild-type, 635/667 nm (AID 1149); settings: COS7 hTOR1A-WT lysate, 635 nm fluorescence, higher = more signal
Chain of Torsin-1A (Homo sapiens) (O14656 whole entry, looked up): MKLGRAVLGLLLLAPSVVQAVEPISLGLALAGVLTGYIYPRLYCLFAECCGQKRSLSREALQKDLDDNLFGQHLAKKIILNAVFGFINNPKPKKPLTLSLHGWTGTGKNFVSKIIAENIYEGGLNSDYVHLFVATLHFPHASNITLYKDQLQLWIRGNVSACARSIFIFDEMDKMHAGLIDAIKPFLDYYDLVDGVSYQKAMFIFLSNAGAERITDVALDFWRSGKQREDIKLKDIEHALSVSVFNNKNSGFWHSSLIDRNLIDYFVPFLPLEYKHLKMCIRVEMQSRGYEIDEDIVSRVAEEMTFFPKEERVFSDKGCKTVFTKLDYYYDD

Torsin-1A (Homo sapiens) [9] = molecular target: Torsin-1A (Homo sapiens) (UniProt O14656); assay: small-molecule binders of mutant TOR1A in lysate, primary screen, cell lysate, small-molecule microarray, COS7 lysate, 635/667 nm fluorescence (AID 1150); settings: COS7 hTOR1A mutant lysate, 635 nm fluorescence, higher = more signal;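 note: score pools 667 nm emission and signal to noise measuring lysate protein binding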
[10] = system: Sonic hedgehog protein (Shh); assay: small-molecule binders of Shh protein, primary screen, biochemical, small-molecule microarray, 635/667 nm fluorescence (AID 1151); settings: small-molecule microarray binding, 635 nm fluorescence; higher = more signal;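 note: Shh protein binding to compounds spotted on small-molecule microarray slides; score combines spot fluorescence intensity with signal-to-noise across triplicate slides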
[11] = E. coli DRC41 culture turbidity changes, primary screen, E. coli filamentation inducer project, strain DRC41, OD650, 48 h (AID 1152);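 note: E. coli MC1000 strain DRC41 lacking acrAB efflux pump and sulA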; settings: E. coli DRC41 (acrAB sulA), higher = more signal, called active from +8 up or from −8 down
[12] = small-molecule binders of probe aLefty1, primary screen, biochemical, small-molecule microarray, 635/667 nm fluorescence (AID 1153); settings: higher = more signal;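 note: score merges spot fluorescence with signal-to-noise ratio from the scanned slide images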
[13] = PSAC antagonists in infected red cells, primary screen, cell-based, P. falciparum Indochina, OD700, 1 h (AID 1154); settings: P. falciparum Indochina infected RBC osmotic lysis, higher = more signal, called active from +8 up or from −8 down
[14] = PSAC antagonists in infected red cells, primary screen, cell-based, P. falciparum Indochina, OD700, 2 h (AID 1155);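 note: lysis reports solute entry through the parasite surface anion channel PSAC; channel blockers reduce lysis of infected cells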; settings: P. falciparum Indochina infected erythrocytes, osmotic lysis OD700; higher = more signal, called active from +8 up or from −8 down
[15] = osmotic lysis modulators in infected erythrocytes, primary screen, PSAC antagonist project, cell-based, P. falciparum Indochina, OD700, 3 h (AID 1156); settings: higher = more signal, called active from +8 up or from −8 down
[16] = PSAC antagonists in infected red cells, primary screen, cell-based, P. falciparum Indochina, OD700, 18 h (AID 1157); settings: P. falciparum Indochina infected erythrocytes, osmotic lysis OD700, 18 h; higher = more signal, called active from +8 up or from −8 down
[17] = modulators of S6 phosphorylation in cells, primary screen, cell-based, A549, cytoblot, luminescence, serum-stimulated (AID 1158); settings: A549 phospho-S6 cytoblot, 5 h, higher = more signal;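 note: serum-stimulated A549 lung adenocarcinoma cells; signal is phosphorylated S6 detected by cytoblot immunostaining with HRP secondary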
[18] = molecular target: NADPH oxidase 2 (Homo sapiens) (UniProt P04839); assay: NOX2-dependent H2O2 signal modulators, primary screen, NOX inhibitor project, cell-based, HEK293-NOX2, PMA-stimulated, Amplex Red fluorescence (AID 1159); settings: 45 min, higher = more signal, called active from +8 up or from −8 down; note: test concentration not given here
Chain of NADPH oxidase 2 (Homo sapiens) (P04839 whole entry, looked up): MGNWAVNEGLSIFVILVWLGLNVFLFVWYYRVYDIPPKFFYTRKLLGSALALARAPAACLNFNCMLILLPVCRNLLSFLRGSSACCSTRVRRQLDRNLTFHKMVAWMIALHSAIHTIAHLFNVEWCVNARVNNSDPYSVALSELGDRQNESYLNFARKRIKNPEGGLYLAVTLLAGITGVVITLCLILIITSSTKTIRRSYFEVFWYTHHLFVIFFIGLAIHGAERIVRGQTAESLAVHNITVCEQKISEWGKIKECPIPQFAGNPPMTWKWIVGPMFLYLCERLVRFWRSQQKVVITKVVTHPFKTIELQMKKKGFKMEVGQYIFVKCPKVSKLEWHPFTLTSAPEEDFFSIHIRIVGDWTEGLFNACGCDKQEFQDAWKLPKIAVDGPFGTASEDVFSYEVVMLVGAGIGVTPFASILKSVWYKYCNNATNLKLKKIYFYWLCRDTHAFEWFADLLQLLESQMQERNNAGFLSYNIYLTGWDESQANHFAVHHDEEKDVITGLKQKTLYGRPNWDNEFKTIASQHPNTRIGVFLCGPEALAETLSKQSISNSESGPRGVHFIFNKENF

[19] = molecular target: NADPH oxidase 4 (Homo sapiens) (UniProt Q9NPH5); assay: NOX4-dependent H2O2 signal modulators, primary screen, NOX inhibitor project, cell-based, HEK293-NOX4, tetracycline-induced, Amplex Red fluorescence (AID 1160); settings: 45 min, higher = more signal, called active from +8 up or from −8 down
Chain of NADPH oxidase 4 (Homo sapiens) (Q9NPH5 whole entry, looked up): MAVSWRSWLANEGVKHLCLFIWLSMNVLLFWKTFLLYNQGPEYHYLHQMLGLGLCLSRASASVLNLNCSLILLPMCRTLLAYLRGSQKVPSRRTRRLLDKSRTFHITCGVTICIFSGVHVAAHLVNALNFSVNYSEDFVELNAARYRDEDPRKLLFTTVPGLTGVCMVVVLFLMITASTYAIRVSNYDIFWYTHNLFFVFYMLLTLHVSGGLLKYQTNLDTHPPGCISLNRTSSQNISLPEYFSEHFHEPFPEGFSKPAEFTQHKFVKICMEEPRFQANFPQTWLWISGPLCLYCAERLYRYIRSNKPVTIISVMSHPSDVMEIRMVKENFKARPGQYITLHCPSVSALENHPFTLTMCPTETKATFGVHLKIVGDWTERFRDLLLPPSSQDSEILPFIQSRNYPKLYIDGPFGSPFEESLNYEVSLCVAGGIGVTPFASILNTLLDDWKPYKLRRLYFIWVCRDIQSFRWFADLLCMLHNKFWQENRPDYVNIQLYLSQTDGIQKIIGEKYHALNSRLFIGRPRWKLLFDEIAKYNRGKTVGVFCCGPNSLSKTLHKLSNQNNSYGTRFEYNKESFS

[20] = molecular target: NADPH oxidase 5 (Homo sapiens) (UniProt Q96PH1); assay: NOX5-dependent H2O2 signal modulators, primary screen, NOX inhibitor project, cell-based, HEK293-NOX5, Amplex Red fluorescence (AID 1161); settings: HEK293-NOX5, ionomycin, 45 min, higher = more signal
Chain of NADPH oxidase 5 (Homo sapiens) (Q96PH1 whole entry, looked up): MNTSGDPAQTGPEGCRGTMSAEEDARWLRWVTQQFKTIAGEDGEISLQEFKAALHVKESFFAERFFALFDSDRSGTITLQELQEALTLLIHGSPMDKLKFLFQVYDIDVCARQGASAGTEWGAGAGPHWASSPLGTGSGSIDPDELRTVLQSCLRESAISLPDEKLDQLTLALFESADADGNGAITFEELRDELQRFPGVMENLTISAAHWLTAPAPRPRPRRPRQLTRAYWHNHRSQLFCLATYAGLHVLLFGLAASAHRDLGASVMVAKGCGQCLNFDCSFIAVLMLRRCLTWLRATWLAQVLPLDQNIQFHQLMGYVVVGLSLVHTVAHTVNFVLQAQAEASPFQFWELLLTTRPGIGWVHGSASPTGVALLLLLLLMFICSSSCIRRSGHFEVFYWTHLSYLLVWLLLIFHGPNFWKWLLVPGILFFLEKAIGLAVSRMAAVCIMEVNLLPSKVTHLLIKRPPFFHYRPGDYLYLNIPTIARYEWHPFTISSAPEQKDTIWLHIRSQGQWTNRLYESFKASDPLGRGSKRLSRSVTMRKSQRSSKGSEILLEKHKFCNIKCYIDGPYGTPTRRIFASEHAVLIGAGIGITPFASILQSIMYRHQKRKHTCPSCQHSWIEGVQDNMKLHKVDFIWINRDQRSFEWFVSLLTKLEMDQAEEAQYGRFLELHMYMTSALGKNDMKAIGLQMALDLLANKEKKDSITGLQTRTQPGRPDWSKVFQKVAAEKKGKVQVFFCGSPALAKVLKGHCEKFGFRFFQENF

Structure (SMILES) | composite z-score [1] | z-score [2] | z-score [3] | z-score [4] | z-score [5] | composite z-score [6] | composite z-score [7] | composite z-score (Torsin-1A (Homo sapiens) [8]) | composite z-score (Torsin-1A (Homo sapiens) [9]) | composite z-score [10] | z-score [11] | composite z-score [12] | z-score [13] | z-score [14] | z-score [15] | z-score [16] | z-score [17] | z-score [18] | z-score [19] | z-score [20]
CC1CC/C=C\[C@H]2OC34C=CCN(Cc5ccccc5)C(=O)[C@H]3N(CCO)C(=O)[C@@H]4C2C(=O)O1 (stereo not given in full) | 0.478 | -0.273 (inactive) | 0.836 (inactive) | -0.0778 (inactive) | 0.151 (inactive) | -0.492 | -0.176 | 2.37 | 2.58 | -0.218 | 0.788 (inactive) | -0.0867 | 3.52 (inactive) | -0.133 (inactive) | 0.272 (inactive) | -0.18 (inactive) | -0.0144 | 1.66 (inactive) | 0.0441 (inactive) | 2.24
C[N+](C)(C)CCCCCCNC(=O)[C@@H]1C[C@@H]2C(=O)NCC(=O)N2[C@@H]1c1ccc(O)cc1 | 0.0508 | -0.0464 (inactive) | -0.404 (inactive) | -0.532 (inactive) | -0.828 (inactive) | 1.44 | -0.0933 | 0.319 | 0.523 | 2.16 | 0.109 (inactive) | 0.0984 | 0.451 (inactive) | -0.196 (inactive) | -1.53 (inactive) | -0.238 (inactive) | -0.727 | 0.823 (inactive) | 0.899 (inactive) | -0.757
C[N+](C)(C)CCCCCCNC(=O)[C@H]1C[C@H]2C(=O)N3CCC[C@H]3C(=O)N2[C@H]1c1cccc(OCCO)c1 | 0.544 | -0.0803 (inactive) | 0.236 (inactive) | -0.532 (inactive) | -0.583 (inactive) | -0.278 | -0.0112 | 1.98 | 1.71 | 2.15 | -0.507 (inactive) | 0.0683 | 5.47 (inactive) | 0.64 (inactive) | -2.56 (inactive) | 0.498 (inactive) | -0.632 | 1.18 (inactive) | 1.27 (inactive) | 0.865
COc1cc(NN2C(C(O)c3ccc(I)cc3)C=CC3C(=O)N(C)C(=O)C32)cc(OC)c1OC (stereo not given) | 0.212 | -2.58 (inactive) | -0.126 (inactive) | -0.326 (inactive) | -0.445 (inactive) | -0.105 | 0.0074 | -0.442 | 1.42 | -0.441 | -0.0511 (inactive) | 0.125 | 0.318 (inactive) | 0.168 (inactive) | 1.59 (inactive) | -0.374 (inactive) | 1.28 | -2.45 (inactive) | -4.04 (inactive) | -2.92
COC(=O)[C@@]1(Cc2ccccc2)[C@H]2c3cc(C(=O)N(C)C)n(Cc4ccccn4)c3C[C@H]2CN1C(=O)c1ccccc1 | 0.283 | -1.16 (inactive) | -0.0189 (inactive) | 1.73 (inactive) | 1.42 (inactive) | 2.27 | 0.38 | -0.208 | 0.239 | -0.709 | -1.59 (inactive) | 0.378 | 1.32 (inactive) | 0.458 (inactive) | 0.365 (inactive) | 0.544 (inactive) | -0.733 | 0.048 (inactive) | -1.87 (inactive) | -2.08
C=CCN1C(=O)[C@@]2(O[C@@H](CCO)[C@H]([Si](C)(C)c3ccc(OC)cc3)[C@H]2C)c2cc(NC(=O)[C@H](C)O)ccc21 | 0.442 | -5.04 (inactive) | -0.856 (inactive) | 17.4 (active) | -0.213 (inactive) | 0.0832 | -0.0695 | 0.923 | 1.01 | 1.46 | 0.301 (inactive) | -0.0879 | 23 (active) | 6.92 (inactive) | 0.903 (inactive) | 1.62 (inactive) | 0.29 | -0.54 (inactive) | 0.552 (inactive) | -0.335
CCOC(=O)C1=CC[C@@H](c2ccc(N(CC)CC)cc2)N(S(=O)(=O)c2ccc(C)cc2)[C@H]1c1ccc([N+](=O)[O-])cc1 | -0.383 | -3.45 (inactive) | 0.858 (inactive) | -0.583 (inactive) | 0.619 (inactive) | 1.08 | -0.0332 | -1 | -0.101 | -0.438 | -1.24 (inactive) | 0.437 | 1.66 (inactive) | 0.86 (inactive) | 0.723 (inactive) | 0.779 (inactive) | -0.779 | 0.599 (inactive) | -1.37 (inactive) | -0.131
CCOC(=O)C[C@H]1[C@H](OC(=O)c2ccccc2-c2ccccc2)[C@@H](NC(=O)c2ccccc2)c2cc(OCCCO)ccc2N1C(=O)Cc1ccc(OC)cc1 | -0.105 | 0.0692 (inactive) | -0.228 (inactive) | 1.58 (inactive) | 0.0006 (inactive) | 0.621 | -0.154 | -0.193 | 0.0375 | 0.0772 | -0.81 (inactive) | -0.193 | 2.01 (inactive) | 0.318 (inactive) | -0.338 (inactive) | 0.109 (inactive) | 0.0269 | 0.639 (inactive) | 1.22 (inactive) | 0.327
